An excerpt weighted towards active compounds, which were near 4.3% of everything screened.
HIF-2a inh: HIF-2a inhibition. 786-0 RCC cells HIF-2a reporter, luciferase luminescence, overnight. inhibition, % at 18.8 µM. 0.72% of 360,000 active. AID 624352;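 active = inhibition of the luminescence signal of 40% or more relative to plate controls, in a single-dose primary screen at 18.75 µM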
Peg3 promoter: reduces Peg3 promoter-driven luciferase expression in HeLa | HeLa PEG-Prom luciferase reporter, luminescence, overnight | inhibition, % at 20 µM | 1.7% of 360,000 active | AID 588405;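 active = inhibition of at least 50% at 20 µM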
CHOP inhibitor: inhibitors of CHOP induction in ER stress response; inhibition, % at 10 µM; CHO-K1 CHOP-promoter luciferase, tunicamycin-induced, 15-18 h; 3.8% of 220,000 active;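 active = compounds that reduced the stress-induced luciferase reporter signal by more than about 70% of percent inhibition, limit read from the data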;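 note: 0% = tunicamycin plus vehicle and 100% = wells without tunicamycin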
CF NFkB inh: inhibitors of cystic fibrosis induced NF-kB; KKLEB NF-kB-GFP reporter, PAF-induced, GFP fluorescence overnight; inhibition, % at 5 µM; 0.86% of 360,000 active;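 active = at least 50% inhibition at 5 µM, scaled per plate between neutral and stimulator controls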;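 note: PAF is a Pseudomonas aeruginosa culture filtrate used as stimulus; plate controls were PAF-stimulated DMSO wells for no effect and unstimulated DMSO wells for full effect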
TRPM1 prom inh: inhibitors of MITF-driven TRPM1 promoter in melanoma cells | SK-MEL-5 TRPM1 promoter luciferase, 24 h | inhibition, % at 12.5 µM | AID 488899 | 0.83% of 330,000 active;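 active = mean inhibition across replicates of 60% or more, whatever share of single replicates reaches that level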
KKLEB tox: counter-screen for CF NF-kB inhibitors: cytotoxicity; activity change (cytotoxicity), % at 5 µM; 0.36% of 360,000 active; AID 602141; KKLEB CF airway cells viability, ATPlite luminescence, overnight; hits give low values; cells stimulated with P. aeruginosa culture filtrate;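 active = corrected activity change at or below -50% at 5 µM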
The depositor's hits bear a star; · = no result shown.

SMILES | HIF-2a inh | Peg3 promoter | CHOP inhibitor | CF NFkB inh | TRPM1 prom inh | KKLEB tox
O=Nc1c2cc(-c3ccccc3)[nH]nc-2c2ccccc12 | -50 | 10 | 92* | -77 | 27 | -11
Cc1ccc(-c2csc3ncnc(SCC(=O)Nc4nnc(C)s4)c23)cc1 | 17 | 6 | 74* | 10 | -3 | -1
COc1ccc2c(/C=N/Nc3ccc(C(=O)O)cc3)c[nH]c2c1 | -143 | -184 | · | 8 | -19 | 6
CC(Oc1ccccc1)C(=O)Nc1nc(-c2ccccn2)cs1 (configuration not stated) | 4 | 33 | · | 17 | 62* | -8
CS(=O)(=O)N1CCCCC1c1cc(C(=O)Nc2ccccc2Cl)no1 (configuration not stated) | -64 | -34 | · | 18 | · | 0
COc1ccccc1CN1CC(C(=O)N(C)Cc2[nH]c3ccccc3c2C)CCC1=O (configuration not stated) | -21 | 2 | · | 12 | 4 | -6
O=c1c2ccccc2nc(-c2ccccc2)n1Cc1ccc(Cl)cc1 | -26 | 4 | 11 | 9 | 1 | -11
CCCCN(C(=O)c1cc(=O)[nH]c2ccccc12)c1c(N)n(CCC)c(=O)[nH]c1=O | · | · | 1 | · | · | ·
NC(=O)CC(NC(=O)Cc1ccc(Br)cc1)c1ccc(N2CCC(Cc3ccccc3)CC2)c([N+](=O)[O-])c1 (configuration not stated) | 12 | 51* | 96* | 31 | 43 | -42
O=C(Cc1ccccc1)N/N=C/c1ccc([N+](=O)[O-])s1 | -105 | -55 | -79 | 0 | 68* | 7
CCCCCOC(=O)C1=C(C)NC(=O)NC1c1ccc2c(c1)OCO2 (configuration not stated) | 25 | 13 | · | -19 | 7 | 0
O=C(C#Cc1ccccc1)Nc1cccc(F)c1 | -131 | -31 | · | 58* | 32 | -57*
O=C(C1CCN(S(=O)(=O)c2ccc(Br)s2)CC1)N1CCCCC1 | 15 | 3 | · | 5 | 11 | 0
Cc1ccc2nc(-c3ccccn3)c(N)n2c1 | 27 | 35 | · | 10 | · | -30
O=C(CCCOc1ccc(Cl)cc1Cl)N/N=C/c1cccc([N+](=O)[O-])c1 | 18 | 13 | 76* | -1 | 8 | 9
O=C(NC(NNc1ccc([N+](=O)[O-])cc1)(C(F)(F)F)C(F)(F)F)c1ccccc1Cl | -6 | 4 | 55 | -22 | 11 | -9
NC(=O)C1=CC2C3C=CC2(O)C(=O)OC3O1 (configuration not stated) | -33 | 102* | · | 16 | 71* | -10
O=[N+]([O-])c1ccc(O)c(/C=N/NC(=S)Nc2ccc(Cl)cc2Cl)c1 | -78 | 12 | 18 | 10 | 43 | -7
COc1cc(OC)cc(C(=O)OCc2cc3ccccc3[nH]c2=O)c1 | 7 | 19 | 85* | 34 | 4 | -22
Oc1ccc(N=Nc2ccccc2C(F)(F)F)c2cccnc12 | 17 | 26 | · | -1 | 73* | -2
CC(C)(C)c1ccc(C(=O)NCCOc2ccccc2)cc1 | 6 | -35 | · | 7 | 9 | -1
COc1cc(C(=O)O/N=C2\C=CC(=O)C=C2C)cc(OC)c1OC | 11 | -7 | 94* | -15 | -1 | 4
COc1ccccc1-c1cc(C(=O)NC2CCN(C)CC2)c2ccc(Cl)c(C)c2n1 | 7 | 105* | · | 13 | 8 | -32
O=C(Nc1nnc(SCC(=O)N2CCCc3ccccc32)s1)c1ccc2ccccc2c1 | -179 | -210 | 44 | 5 | -49 | -50*
CCC(=O)NC(=S)Nc1ccc(NC(=O)COc2ccc(Cl)cc2Cl)cc1 | -98 | -28 | 90* | -7 | -1 | 4
SMILES | HIF-2a inh | Peg3 promoter | CHOP inhibitor | CF NFkB inh | TRPM1 prom inh | KKLEB tox
CCOc1ccc(NC(=S)NC(=O)c2c(Cl)c(C)nn2C)c([N+](=O)[O-])c1 | -14 | -4 | 73* | 23 | 6 | -29
C=CCOC(=O)c1cn(CC)c2nc(C)ccc2c1=O | 16 | 16 | 36 | -4 | 8 | -4
Cc1cccc(NC(=O)COC(=O)c2c(-c3ccccc3)noc2C)c1 | 1 | 4 | · | -42 | · | 15
CN(CC(=O)Nc1n[nH]c(=S)s1)S(=O)(=O)c1cccc2cccnc12 | 19 | 10 | · | 9 | -2 | -4
O=C(O)c1cccc(N2C(=O)/C(=C/c3ccc(SCc4ccc(Cl)cc4)o3)SC2=S)c1 | -74 | -44 | 75* | -17 | -8 | 25
CCOC(=O)c1c(NC(=O)COc2ccccc2)sc2c1CC(C)(C)NC2(C)C | 20 | 75* | 70 | 44 | 7 | -40
O=C(c1cnn2c(C(F)(F)F)cc(-c3cccs3)nc12)N1CCOCC1 | 6 | 14 | 13 | -7 | 10 | 8
CC(C)(C)OC(=O)NCCCCCNC(=O)c1[nH]cnc1C(=O)Nc1ccccc1 | 13 | 33 | · | 0 | 2 | 4
Cc1ccc(NCC(=O)N/N=C/c2ccc(-c3cccc(C(F)(F)F)c3)o2)cc1 | 3 | -3 | 81* | -2 | -14 | 8
NC(=S)NN=Cc1nccc2c(N)cccc12 | -94 | -2 | · | 26 | · | 8
CC1(C)CC(=O)C(C=NCC2CCNCC2)=C(O)C1 | 3 | 0 | 72* | 5 | -8 | 5
Cc1ccc2nc(NC(=O)c3ccc(S(=O)(=O)N4CCCc5ccccc54)cc3)sc2c1 | 12 | 3 | 76* | -17 | -7 | 4
CCN(CC)c1nc(Nc2ccccc2)nc(Oc2ccc(=O)n(C)n2)n1 | 7 | 19 | 71* | -16 | 7 | -3
O=C(NC(CO)(CO)CO)c1coc(=O)c(Br)c1 | -13 | 3 | -36 | 20 | -11 | 3
Oc1ccc(Cl)cc1/C=C/c1ccc2cccc(O)c2n1 | -172 | -123 | 94* | 14 | 5 | -4
N#CC1(NC(=O)CN2C(=O)NC(c3ccccc3)(c3ccccc3)C2=O)CCCC1 | 9 | 9 | · | 14 | 12 | 3
O=C(Cn1cnc2c(cnn2-c2ccc(Cl)cc2)c1=O)N1CCN(c2ccccc2)CC1 | 0 | 22 | 91* | 17 | 17 | -8
Nc1nc(OCC(F)(F)F)cc(Oc2ccccc2F)n1 | -107 | -74 | 46 | -10 | -21 | 5
CCN(CC)CCNC(=O)c1ccc(NC(=O)c2cc(-c3ccco3)nc3ccccc23)cc1 | 24 | 61* | · | -30 | 70* | -3
O=C(c1ccco1)N1CCN(c2ncnc3c2[nH]c2ccc(Cl)cc23)CC1 | · | · | 28 | · | · | ·
Cn1cccc1-c1nc2ccccc2[nH]1 | -168 | -117 | -13 | -2 | -55 | -1
N#CC1(C#N)CC(C=O)=C(N)C1(C#N)CC(=O)C12CC3CC(CC(C3)C1)C2 (configuration not stated) | 27 | 49 | -29 | 82* | 30 | -55*
COc1cc(OC)nc(Nc2nc(C(N)Cc3ccc(Cl)cc3)cs2)n1 (configuration not stated) | 7 | 99* | · | 12 | · | -11
CCOC(=O)[C@]12CCCC=C1N(Cc1ccco1)C(=O)[C@H](CC(=O)NCCC(C)C)C2 | 8 | · | · | · | · | ·
CCOC(=O)c1cnc2ccc(Cl)cc2c1NCCN(C)C | 3 | 59* | -4 | -12 | -8 | 10
COc1cccc(C=NNC(=S)NN=Cc2cccc(OC)c2OC)c1OC | -50 | -17 | · | 9 | 1 | -16
